Screening data deposited in PubChem BioAssay by National Center for Advancing Translational Sciences (NCATS).
A selection: hits, their analogues and other compounds. The true share with any hit is near 1.2%.
Akt phos inh: Akt phosphorylation inhibition; Neuro2A IGF-stimulated pAkt S473 HTRF, 20 min; stronger effect = lower value; activity change, % for hits at 50 µM; 360,000 compounds, 0.32% hits; AID 651550; in the data active = activity change below about -80%; inconclusive = mostly about -51% to -80%; note: % is set by controls: 0 for no effect and ±100 for the full control effect
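Single-point screen (50 µM final compound) in Neuro2A cells stimulated 20 min with 6 nM IGF at 37 deg C. After lysis, Ser473-phosphorylated Akt read by HTRF (ex 330 nm, em 615/665 nm) as the 665/615 ratio.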
gsp ag: activates gsp, the McCune-Albright syndrome mutation; gsp mutant cells, cAMP HTRF, 30 min; Potency, µM (top dose mostly 76.9 µM), for the others: at the top dose activation (cAMP increase), hits mostly activators; 340,000 compounds, 0.13% hits; active = well fitted activation curve with a large enough effect; inconclusive = small, poorly fitted or top-dose-only effect, or another doubt; inactive = no such curve, though single readings can be large or run the other way; cell line not stated here;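 note: phosphodiesterase inhibitor Ro 20-1724 added with compounds to block cAMP breakdown; potency is the fitted concentration of half-maximal effect; nearly all actives have a fitted effect of over 60% in size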
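Cells stably selected in G418 were plated at 2000/well, grown 16-24 hr, then given compounds in DMSO with the PDE inhibitor […] (300 uM solution added) for 30 min at 37C; cAMP was read by HTRF.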
RXFP1 antagonist: RXFP1 (human) relaxin receptor antagonism; HEK293-RXFP1, relaxin-stimulated cAMP HTRF, 30 min; stronger effect = lower value; activity change, negative = inhibition, % at 57.5 µM; 350,000 compounds, 0.59% hits;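 active = activity change of -60% or lower, but not beyond a set lower limit; inconclusive = change between -60% and -40%, or beyond the set limit; inactive = change above -40%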; note: % is set by controls: 0 for no effect and ±100 for the full control effect
Target sequence (Q9HBX9 whole entry, looked up): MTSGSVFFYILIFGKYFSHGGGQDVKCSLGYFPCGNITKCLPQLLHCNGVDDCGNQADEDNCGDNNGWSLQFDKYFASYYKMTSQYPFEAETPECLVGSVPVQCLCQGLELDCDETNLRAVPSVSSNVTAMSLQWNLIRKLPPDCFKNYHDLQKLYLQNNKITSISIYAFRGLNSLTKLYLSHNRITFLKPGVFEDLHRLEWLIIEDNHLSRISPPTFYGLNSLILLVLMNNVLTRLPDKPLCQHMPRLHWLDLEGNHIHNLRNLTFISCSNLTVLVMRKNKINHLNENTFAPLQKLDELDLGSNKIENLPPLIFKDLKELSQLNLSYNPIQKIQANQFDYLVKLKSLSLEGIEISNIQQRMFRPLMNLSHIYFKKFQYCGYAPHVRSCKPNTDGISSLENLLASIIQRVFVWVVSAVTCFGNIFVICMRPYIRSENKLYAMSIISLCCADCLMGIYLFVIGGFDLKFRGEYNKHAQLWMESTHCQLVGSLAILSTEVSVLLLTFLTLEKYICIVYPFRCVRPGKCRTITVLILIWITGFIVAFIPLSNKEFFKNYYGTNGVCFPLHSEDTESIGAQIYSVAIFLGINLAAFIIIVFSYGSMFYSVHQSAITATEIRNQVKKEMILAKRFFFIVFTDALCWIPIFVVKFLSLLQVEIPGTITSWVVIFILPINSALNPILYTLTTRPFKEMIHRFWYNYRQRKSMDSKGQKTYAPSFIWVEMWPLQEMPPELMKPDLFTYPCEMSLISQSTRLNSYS
gsp antag: gsp mutant antagonism; AID 624288; 340,000 compounds, 0.4% hits; gsp-mutant cells, cAMP HTRF, 30 min; Potency, µM (top dose mostly 76.9 µM), for inactives: at the highest dose activity change, negative = inhibition, actives largely listed as inhibitors; calls by dose curve; cell line not stated here;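 note: intracellular cAMP measured with PDE inhibitor Ro 20-1724 present during compound exposure; potency is the fitted concentration of half-maximal effect; % is set by controls: 0 for no effect and ±100 for the full control effect; nearly all actives have a fitted effect of over 65% in size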
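G418-selected cells were plated in DMEM/10% FBS for 16-24 h at 37C, then treated with compounds plus the PDE inhibitor […] (300 uM solution added) for 30 min at 37C. Intracellular cAMP was measured by HTRF after 30 min lysis at room temperature.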
RXFP1 ag: activates the human relaxin receptor RXFP1 | Q9HBX9 | HEK293T-RXFP1 cAMP TR-FRET, 30 min; response scale: percent of porcine relaxin response, buffer zero | Potency, µM (highest dose often 57.5 µM), without a hit: at the highest dose activation, usual class: activators | 370,000 compounds, 0.3% hits; active = well fitted activation curve with a large enough effect; inconclusive = small, poorly fitted or top-dose-only effect; note: potency is the fitted concentration of half-maximal effect; % is set by controls: 0 for no effect and ±100 for the full control effect; nearly all actives have a fitted effect of over 60% in size
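HEK293 cells stably expressing RXFP1, treated 30 min at 37C with compounds plus PDE4 inhibitor Ro 20174; cAMP measured by HTRF TR-FRET. Normalized to buffer and 29 nM porcine relaxin; EC50 by Hill fit.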
The depositor's hits bear a star; [ ] = another dose, or the depositor's remark.

How did COc1ccc(Cl)cc1-c1n[nH]c(=S)o1 do in these assays?
Akt phos inh: inactive; gsp ag: 14µM*; RXFP1 antagonist: -5; gsp antag: -1%; RXFP1 ag: 6.3µM*

Results for COc1ccc(CCNC(=O)c2ccc(-c3ccc([N+](=O)[O-])cc3)o2)cc1OC ?
Akt phos inh: inactive; gsp ag: 0%; RXFP1 antagonist: 4; gsp antag: 32µM*; RXFP1 ag: 3%

What do the screens show for `C=CCOc1c(Cl)cc(CNCCC)cc1Cl`?
Akt phos inh: -91%*; gsp ag: -3%; RXFP1 antagonist: -8; gsp antag: 7%; RXFP1 ag: 3%

How did C[C@@H]1C[C@H]2[C@@H]3CCC4=CC(=O)C=C[C@]4(C)[C@@]3(F)[C@@H](O)C[C@]2(C)[C@@]1(O)C(=O)COC(=O)c1ccncc1 do in these assays?
RXFP1 antagonist: -11

Results for COc1ccc(OC)c(S(=O)(=O)N2CCC(C(=O)Nc3ccc(C)c(C)c3)CC2)c1 ?
Akt phos inh: inactive; gsp ag: 9%; RXFP1 antagonist: -1; gsp antag: 28µM*; RXFP1 ag: 0%

What do the screens show for `CCOCCCNC(=O)c1cn(C)c2ccc(S(=O)(=O)N3CCCC3)cc2c1=O`?
Akt phos inh: inactive; gsp ag: -47%; RXFP1 antagonist: -13; gsp antag: -7%; RXFP1 ag: 5%

How did O=C(COc1ccc2c(c1)oc(=O)c1ccccc12)NCCCN1CCOCC1 do in these assays?
Akt phos inh: inactive; gsp ag: 31%; RXFP1 antagonist: -3; gsp antag: active; RXFP1 ag: 2%

How did Cc1ccc(C)c2sc(N3CCN(C(=O)C(C)(C)C)CC3)nc12 do in these assays?
RXFP1 ag: 0%

What do the screens show for `CCOC(=O)C(C)Sc1nc2c(c(=O)[nH]c(=O)n2C)n1CCc1ccccc1` (stereo unspecified)?
Akt phos inh: -103%*; gsp ag: -33%; RXFP1 antagonist: -2; gsp antag: 2%[15.4 µM]; RXFP1 ag: 0%

Results for O=C(c1ccc2c(c1)CCN2S(=O)(=O)c1ccc(Cl)cc1)N1CCN(c2ccc(F)cc2)CC1 ?
RXFP1 antagonist: -5; RXFP1 ag: -1%

What do the screens show for `O=c1c2cccnc2[nH]c(=S)n1CCCN1CCN(c2ccc(F)cc2)CC1`?
Akt phos inh: -111%*; gsp ag: 14%; RXFP1 antagonist: 4; gsp antag: 7%; RXFP1 ag: 0%

What do the screens show for `O=C(CCCn1c(=S)[nH]c2ccccc2c1=O)NC1CCCCC1`?
gsp ag: 21%; RXFP1 antagonist: -111*; gsp antag: 8%; RXFP1 ag: 3%

Results for Cc1ccccc1S(=O)Cc1ccc(C(=O)N2CCN(c3cccc(C)c3C)CC2)o1 (stereo unspecified) ?
RXFP1 antagonist: -98*; RXFP1 ag: 6%

What do the screens show for `CCc1cccc(NC(=O)C2CCCN2S(=O)(=O)c2ccc3nc(-c4ccccc4)[nH]c3c2)c1` (stereo unspecified)?
RXFP1 antagonist: -23; RXFP1 ag: 3%

How did CC(=O)Nc1cccc(NC(=O)/C=C/c2ccc(S(=O)(=O)N3CCOCC3)cc2)c1 do in these assays?
Akt phos inh: inactive; gsp ag: -18%[15.4 µM]; RXFP1 antagonist: -14; gsp antag: -7%

Results for COc1ccc(N2CCN(C(=O)c3cc(-c4cc(OC)ccc4OC)nc4ccccc34)CC2)cc1 ?
Akt phos inh: inactive; gsp ag: -59%; RXFP1 antagonist: -11; gsp antag: inconclusive; RXFP1 ag: 4%

Results for COc1ccc(C2=NS(=O)(=O)N(C)C(C(=O)Nc3ccc(OC(F)(F)F)cc3)=C2)cc1 ?
RXFP1 antagonist: -21; RXFP1 ag: 0%

How did CCn1c(=O)c2cc(C(=O)N(CCCOC(C)C)Cc3ccco3)sc2c2ccccc21 do in these assays?
RXFP1 ag: 6%

How did N#C/C(=C(/O)COC(=O)CCCNC(=O)c1ccc(Cl)cc1)c1nc2ccccc2[nH]1 do in these assays?
Akt phos inh: -102%*; gsp ag: 13%; RXFP1 antagonist: 1; gsp antag: -6%; RXFP1 ag: 1%

How did O=c1c2[nH]c3ccccc3c2ncn1Cc1ccncc1 do in these assays?
Akt phos inh: -94%*; gsp ag: 20%; RXFP1 antagonist: -3; gsp antag: 15%; RXFP1 ag: 0%
